Compounds with a hit are over-represented: about 19% of the library has one in this group of screens.
Chronic BCR inh – inhibitors of chronic active B-cell receptor signaling; ABC-DLBCL IkBa-CBG/CBR reporter, luminescence ratio, 4 h; Potency, µM (top dose mostly 46.1 µM), usual class: inhibitors; 0.05% of 340,000 active; active = well fitted inhibition curve with a large enough effect in the signal ratio, with a control signal flat, not every such curve was filed as active; inconclusive = small, poorly fitted or top-dose-only effect, or effect the other way, or a change in a side signal; the % refers to the signal ratio
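TMD8 human ABC-DLBCL cells with doxycycline-inducible IκBα–green luciferase fusion and unfused red luciferase, in 0.5% FBS medium; compounds up to 46 uM, 4 h at 37C. Green/red luminescence ratio, filter-overlap corrected, fitted to concentration-response curves.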
TDP1 cell noCPT – qHTS for Inhibitors of human tyrosyl-DNA phosphodiesterase 1 (TDP1): qHTS in cells in absence of CPT; AID 686978, 2013; DT40 Tdp1-/- hTDP1 cells, no CPT, ATP luminescence, 48 h; 15% of 420,000 active; Potency, µM (doses to about 46.2 µM), hits mostly inhibitors; also: nearly all actives have a fitted effect of over 55% in size
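Growth kinetics read by CellTiter-Glo luminescence after ≥48 hr at 37 °C. Cells: DT40 Tdp1-/- stably carrying human TDP1, 400 per well, compound exposure in the absence of CPT (DMSO vehicle).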
SW480 rereplic – DNA re-replication induction in SW480 cells; SW480 DNA re-replication, Hoechst DNA content imaging, 48 h; Potency, µM (top dose mostly 46.1 µM), hits mostly activators; 1.8% of 340,000 active; AID 624297; also: nearly all actives have a fitted effect of over 55% in size
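First, 250 cells per well were seeded. Next, compound or vehicle (23 nL) was pinned in, plates sat 48 hr at 37 C. Finally Hoechst was added for 40 min before fluorescence scanning.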
DT40 TDP1 CPT – DT40-hTDP1 cell growth loss with CPT | AID 686979 | Potency, µM (highest dose often 46.2 µM), most hits filed as inhibitors | chicken DT40 Tdp1-/-;hTDP1 cells + 20 nM CPT, ATP luminescence, 48 h | 12% of 420,000 active; also: nearly all actives have a fitted effect of over 55% in size
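Cell growth measured by CellTiter-Glo luminescence after a minimum 48 h, 37 C compound exposure with 20 nM CPT in Tdp1-knockout DT40 cells stably expressing hTDP1, seeded 400/well; qHTS titration format.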
MCF10A rerep – induces DNA re-replication in MCF 10a normal breast cells; MCF 10A DNA re-replication, Hoechst nuclear intensity, 48 h; Potency, µM (series often up to 46.1 µM), usual class: activators; 2.9% of 350,000 active; AID 624296; also: nearly all actives have a fitted effect of over 50% in size
IL-1B inflam inh – inhibitors of inflammasome signaling (IL-1 beta secretion); THP-1 LPS/ATP IL-1B secretion, AlphaLISA, 16 h; active compounds read low; activity change, % at 57.5 µM; 4.7% of 360,000 active; in the data active = activity change below about -50%; inconclusive = mostly about -30% to -49%
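Secreted IL-1B measured by AlphaLISA bead assay after 16 h compound exposure of THP-1 cells; compounds (final up to 57.5 uM) added 1 h before LPS (250 ng/mL) and ATP (1.25 mM) stimulation; lower signal means less secretion.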
Of the large screens only hits and unclear results are named; the others gave an inactive call. Unless noted, calls follow the shape of the dose curve; as a rule, active = well fitted curve in the direction sought with a large enough effect; inconclusive = small, poorly fitted or top-dose-only effect, or another doubt; inactive = no such curve, though single readings can be large; an effect the other way counts as inactive or inconclusive.

O=C(O)c1ccc2c(c1)CCC2	DT40 TDP1 CPT inconclusive
CCC(Oc1ccc(F)cc1)C(=O)Nc1nc(-c2ccc(F)cc2)ns1 (centres undefined)	TDP1 cell noCPT 10.3µM, DT40 TDP1 CPT 18.4µM (no result: Chronic BCR inh, SW480 rereplic, MCF10A rerep, IL-1B inflam inh)
COCCCNC(=S)N1CCN(C(c2ccccc2)c2ccccc2)CC1	TDP1 cell noCPT inconclusive
CCc1ccc(C2CC(=O)N(c3cccc(C(F)(F)F)c3)C3=C2C(=O)OC3)cc1 (centres undefined)	none (no result: Chronic BCR inh, SW480 rereplic, MCF10A rerep, IL-1B inflam inh)
CSc1nc(SCc2ccccc2)[nH]c(=O)n1	TDP1 cell noCPT inconclusive (no result: Chronic BCR inh, SW480 rereplic, MCF10A rerep)
Cc1cc(C)c2c(=O)nc(SCc3ccccc3C)n(C3CC3)c2n1	none (no result: Chronic BCR inh, SW480 rereplic, MCF10A rerep, IL-1B inflam inh)
COc1ccccc1NC(=O)Cn1c(=O)n(Cc2cccs2)c(=O)c2cccnc21	DT40 TDP1 CPT 20.6µM (no result: Chronic BCR inh, SW480 rereplic, MCF10A rerep, IL-1B inflam inh)
CCCCNC(=O)c1sc2nc(C)cc(COC)c2c1-n1cccc1	Chronic BCR inh inconclusive, TDP1 cell noCPT 26µM, DT40 TDP1 CPT 16µM
Cc1cc(N)ncc1[N+](=O)[O-]	none (no result: Chronic BCR inh)
O=C(Nc1ccc(S(=O)(=O)N2CCCC2)cc1)c1ccc(CN2CCOCC2)cc1	TDP1 cell noCPT inconclusive, DT40 TDP1 CPT inconclusive
CC(=O)Nc1ccc(NC(=O)C(C)Oc2ccc(Cl)cc2Cl)cc1 (centres undefined)	SW480 rereplic inconclusive
CSCCC(NS(=O)(=O)c1ccc2c(c1)oc(=O)n2C)C(=O)N1CCN(c2ccc(F)cc2)CC1 (centres undefined)	TDP1 cell noCPT inconclusive (no result: SW480 rereplic, MCF10A rerep, IL-1B inflam inh)
CC1(C)CC1C(=O)Nc1ccc([N+](=O)[O-])cc1Br (centres undefined)	Chronic BCR inh inconclusive, TDP1 cell noCPT inconclusive
OC(COCc1cccs1)CN1CCN(c2cccc(C(F)(F)F)c2)CC1 (centres undefined)	TDP1 cell noCPT 20.6µM, DT40 TDP1 CPT 18.4µM
Cc1ccccc1OCCNc1cc(N2CC(C)NC(C)C2)ccc1[N+](=O)[O-] (centres undefined)	Chronic BCR inh inconclusive, TDP1 cell noCPT inconclusive, DT40 TDP1 CPT 15µM, IL-1B inflam inh inconclusive
CCCCC(CC)CNC(=O)Cc1ccc(-n2c(=O)[nH]c3ccccc3c2=O)cc1 (centres undefined)	TDP1 cell noCPT inconclusive, DT40 TDP1 CPT inconclusive (no result: SW480 rereplic, MCF10A rerep, IL-1B inflam inh)
CC(NCc1cccc(S(=O)(=O)N(C)C)c1)c1ccc(F)cc1 (centres undefined)	none
O=C1CCC(C(=O)N2CCCC(C(=O)c3ccc4ccccc4c3)C2)=NN1 (centres undefined)	TDP1 cell noCPT inconclusive, DT40 TDP1 CPT inconclusive
S=C(NC1CCCCC1)NC1CC2CCC(C1)N2Cc1ccccc1 (centres undefined)	TDP1 cell noCPT 18µM, DT40 TDP1 CPT inconclusive
CC1(C(=O)NCc2cccc3ccccc23)CCN1Cc1ccccc1OC(F)F (centres undefined)	TDP1 cell noCPT 15µM, DT40 TDP1 CPT 21µM, IL-1B inflam inh inconclusive (no result: Chronic BCR inh, SW480 rereplic, MCF10A rerep)
COc1ccc(NC(=S)N(C(C)C)C2CCN(C(C)C)CC2)cc1Cl	none (no result: TDP1 cell noCPT, SW480 rereplic, DT40 TDP1 CPT, MCF10A rerep, IL-1B inflam inh)
COc1ccc(CN2CCOCCOCCN(Cc3ccc(OC)cc3)CCOCCOCC2)cc1	Chronic BCR inh inconclusive, TDP1 cell noCPT 29µM, DT40 TDP1 CPT inconclusive
OC1CCCN(c2c3c(nc4cc(-c5cccc(F)c5)nn24)CCCC3)C1 (centres undefined)	Chronic BCR inh inconclusive, TDP1 cell noCPT inconclusive, DT40 TDP1 CPT 23µM
CC(=O)Oc1ccccc1Cn1c(C)c(C(=O)N(C)Cc2ccc(F)cc2)sc1=O	TDP1 cell noCPT inconclusive, DT40 TDP1 CPT inconclusive (no result: Chronic BCR inh, SW480 rereplic, MCF10A rerep)
COc1cc(OC)c(OC)cc1CNCCNC(=O)c1ccco1	none
Cc1cccc(NC(=O)c2cccc(S(=O)(=O)N(C)C3CCCCC3)c2)n1	TDP1 cell noCPT inconclusive, DT40 TDP1 CPT inconclusive (no result: Chronic BCR inh, SW480 rereplic, MCF10A rerep)
O=Cc1cn(-c2ccccc2)nc1-c1ccncc1	TDP1 cell noCPT 23µM, SW480 rereplic inconclusive, DT40 TDP1 CPT inconclusive
Cc1cc(C)n(CC(=O)N/N=C/c2cc([N+](=O)[O-])ccc2O)n1	TDP1 cell noCPT 15µM, SW480 rereplic inconclusive, DT40 TDP1 CPT 21µM
CC(C)C1C(=O)N(Cc2cn(Cc3ccco3)nn2)CCS(=O)(=O)N1Cc1ccc(-c2ccc(F)cc2)cc1 (centres undefined)	TDP1 cell noCPT 20.6µM, DT40 TDP1 CPT inconclusive (no result: Chronic BCR inh, SW480 rereplic, MCF10A rerep)
COc1cc(OC)c(N(C)C(=O)c2c(C)oc3ncn(CC(C)C)c(=O)c23)cc1Cl	none (no result: Chronic BCR inh, SW480 rereplic, MCF10A rerep, IL-1B inflam inh)
CC(Nc1c([N+](=O)[O-])c(=O)oc2ccccc12)C(Cl)c1ccccc1 (centres undefined)	Chronic BCR inh inconclusive, TDP1 cell noCPT 23µM, SW480 rereplic inconclusive, DT40 TDP1 CPT inconclusive, MCF10A rerep inconclusive, IL-1B inflam inh -67
NC(CO)(CO)COCc1ccccc1	none
CCOc1ccc(CCNC(=O)Cn2nc(C)c3c(C)n(-c4ccccc4)nc3c2=O)cc1OCC	TDP1 cell noCPT inconclusive, DT40 TDP1 CPT inconclusive
Cc1cc(Sc2ncnc(N)c2[N+](=O)[O-])ncn1	Chronic BCR inh inconclusive, TDP1 cell noCPT 0.92µM, SW480 rereplic inconclusive, DT40 TDP1 CPT 0.29µM, MCF10A rerep 2.9µM, IL-1B inflam inh -100
COc1ccccc1C(=O)N(Cc1ccco1)Cc1ccccc1F	TDP1 cell noCPT 21µM, DT40 TDP1 CPT inconclusive (no result: Chronic BCR inh, SW480 rereplic, MCF10A rerep, IL-1B inflam inh)
CSCCC(NS(=O)(=O)c1ccc2c(c1)oc(=O)n2C)C(=O)N1CCN(c2cc(Cl)ccc2C)CC1 (centres undefined)	TDP1 cell noCPT 15µM, DT40 TDP1 CPT inconclusive (no result: SW480 rereplic, MCF10A rerep, IL-1B inflam inh)
CCN(CC(=O)Nc1ccc(OC)cc1)C(=O)c1ccc(OCc2c(C)noc2C)cc1	none (no result: Chronic BCR inh)
COc1ccc(CCNC(=O)c2ccc(Cn3c(=O)c4ccccc4n(Cc4ccc(F)cc4Cl)c3=O)cc2)cc1OC	none (no result: Chronic BCR inh, SW480 rereplic, MCF10A rerep, IL-1B inflam inh)
CC(/C=C1\SC(=S)N(CCC(=O)Nc2ccc(O)cc2)C1=O)=C\c1ccccc1	Chronic BCR inh inconclusive, TDP1 cell noCPT 18.4µM, SW480 rereplic inconclusive, DT40 TDP1 CPT 18.4µM, IL-1B inflam inh -53.1

From PubChem BioAssay
